Source: PubChem BioAssay
Sampled rows, rich in hits. Any-hit rate of the full collection: about 1.4%.
BH1578 lux ind: inducers of Vibrio cholerae quorum light production without autoinducers, primary screen, BH1578 luxS cqsA deficient, single point; V. cholerae BH1578 lux reporter, luminescence, 6 h; activation, % at 18.7 µM; 350,000 compounds, 0.16% hits; in the data active = activation mostly above about 9.7%, no sharp cut-off
PrPC surface inh: inhibitors of human cell surface prion protein PrPC, primary screen, cell-based, TR-FRET. Major prion protein (Homo sapiens), P04156. TR-FRET read-out. inhibition, % at 13.8 µM. 370,000 compounds, 0.43% hits; in the data active = inhibition above about 24%
FadD28 FP inh: inhibitors of FadD28 bisubstrate probe binding, primary screen, biochemical, fluorescence polarization, single point. 360,000 compounds, 0.22% hits. Mycobacterium tuberculosis FadD28 fatty-acid-AMP ligase. inhibition, % at 12.5 µM; in the data active = inhibition above about 8.5%, passing the limit was not always enough
PrP UTR inh: inhibition of PrP 5' UTR reporter expression | 340,000 compounds, 0.35% hits | inhibition, % (test concentration not listed) | cell-based PrP 5' UTR mRNA reporter, plate reader | AID 488862, 2010; in the data active = inhibition above about 52%
SSB-PriA inh: inhibitors of Klebsiella pneumoniae PriA binding to SSB C-terminal tail, primary screen, biochemical, AlphaScreen; PriA–SSB C-terminal tail interaction (Klebsiella pneumoniae); AlphaScreen SSBct-PriA binding, biotinylated peptide; inhibition, % at 33 µM; 430,000 compounds, 0.6% hits; AID 1272365, 2023; in the data active = inhibition mostly above about 37%, no sharp cut-off; inactive = mostly below about 20%
Hits are given with their value.

For CN1CCN(N=Cc2c3ccccc3c(Cl)c3ccccc23)CC1 the results were SSB-PriA inh 53.
`Cc1ccc([N+](=O)[O-])cc1N=C(c1ccc([N+](=O)[O-])cc1)N1CCOCC1` gave BH1578 lux ind inactive, PrPC surface inh inactive, FadD28 FP inh inactive, PrP UTR inh inactive and SSB-PriA inh inactive.
For COc1ccc(N2CCN(C(=O)c3ccc(COc4ccc([N+](=O)[O-])cc4)o3)CC2)cc1 the results were BH1578 lux ind inactive, PrPC surface inh inactive, FadD28 FP inh inactive, PrP UTR inh inactive and SSB-PriA inh 40.
Screening O=C(O)Cc1nc(-c2ccccn2)n[nH]1 returned SSB-PriA inh inactive.
`Cc1ccc(N2CCCS2(=O)=O)cc1NC(=O)c1c(F)cccc1Cl` gave SSB-PriA inh inactive.
`Cc1nn(CC(O)COc2ccc(C(=O)c3ccccc3)cc2)c(C)c1Cl` (stereo unspecified) gave SSB-PriA inh inactive.
Screening O=C(NCC(c1ccsc1)N1CCc2ccccc2C1)C(=O)Nc1ccc2c(c1)OCCO2 (stereo unspecified) returned SSB-PriA inh inactive.
`O=S(=O)(c1ccc(Nc2ccc(-c3ccc4c(c3)OCCO4)nn2)cc1)N1CCCC1` gave BH1578 lux ind inactive, PrPC surface inh inactive, FadD28 FP inh 11, PrP UTR inh inactive and SSB-PriA inh inactive.
`COC(=O)c1ccc(S(=O)(=O)NCCn2ccnc2-c2ncccn2)cc1` gave SSB-PriA inh 96.
For CCCS(=O)(=O)N1CCc2ccc(NC(=O)c3ccc(C(F)(F)F)cc3)cc2C1 the results were SSB-PriA inh inactive.
Cc1ccc(NC(=S)N(CCN(C)C)Cc2cccs2)cc1 was read as BH1578 lux ind inactive, PrPC surface inh inactive, FadD28 FP inh inactive, PrP UTR inh inactive and SSB-PriA inh inactive.
For COc1ccc(CCNc2nc(-c3ccccn3)cs2)cc1OC the results were BH1578 lux ind inactive, PrPC surface inh inactive, FadD28 FP inh inactive, PrP UTR inh inactive and SSB-PriA inh 39.
For OC(CN1CCc2ccccc2C1)CN1c2ccccc2Sc2ccccc21 (stereo unspecified) the results were SSB-PriA inh 54.
Screening O=C(NCc1ccc(F)cc1)C(Cc1ccccc1)NS(=O)(=O)c1cccs1 (stereo unspecified) returned BH1578 lux ind inactive, PrPC surface inh inactive, FadD28 FP inh 25, PrP UTR inh inactive and SSB-PriA inh inactive.
CCOC(=O)c1ccc(NC(=S)N(CCN(C)C)Cc2cccs2)cc1 was read as BH1578 lux ind inactive, PrPC surface inh inactive, FadD28 FP inh 10, PrP UTR inh inactive and SSB-PriA inh inactive.
`O=S(=O)(NCCn1ccnc1-c1ncccn1)c1ccc(Cl)s1` gave SSB-PriA inh 44.
For O=C(NCCn1ncccc1=O)c1cc2ccccc2o1 the results were SSB-PriA inh inactive.
For CON=Cc1ccc(Sc2ccccc2)c([N+](=O)[O-])c1 the results were SSB-PriA inh 55.
`c1ccc2c(c1)CCN(c1ncnc3c1[nH]c1ccccc13)C2` gave BH1578 lux ind inactive, PrPC surface inh inactive, FadD28 FP inh inactive, PrP UTR inh inactive and SSB-PriA inh inactive.
COC(=O)N1CCc2ccc(Br)cc2[C@@H]1C(=O)Nc1ccc2c(c1)OCO2 was read as SSB-PriA inh inactive.
Screening CC1(C)Cc2cccc(OCC(=O)N3CCC(Oc4cnccn4)CC3)c2O1 returned SSB-PriA inh inactive.
`Brc1ccc2nc(-c3ccco3)c(Cc3ccsc3)n2c1` gave PrPC surface inh 34 and FadD28 FP inh inactive.
COc1ccc([C@@H](O)CNC(=O)c2cccc(Br)c2)cc1OC was read as SSB-PriA inh inactive.
For CO/N=C/c1ccc(Sc2ccccc2N)c([N+](=O)[O-])c1 the results were BH1578 lux ind inactive, PrPC surface inh inactive, FadD28 FP inh inactive and PrP UTR inh inactive.
For O=C(NN=Cc1cc(Cl)ccc1O)c1ccncc1 the results were SSB-PriA inh 67.
`COc1ccc2c(CC(=O)Nc3nc(C)cs3)coc2c1` gave BH1578 lux ind inactive, PrPC surface inh inactive, FadD28 FP inh inactive, PrP UTR inh inactive and SSB-PriA inh inactive.
